An excerpt weighted towards active compounds, which were near 7.2% of everything screened.
VLA-4 inh: inhibition in human VLA-4 binding assay, primary screen, VLA-4 allosteric modulator project, MLPCN library, flow cytometry, VLA-4 expressing cells. Integrin alpha-4 (Homo sapiens), P13612. ligand binding flow cytometry. inhibition, % (about 7 µM as worked out from the volumes in the protocol). 330,000 tested, 0.2% active; in the data active means inhibition above about 50%
AHR activator: AHR activators, primary screen, cell-based, luminescence, luciferase reporter, human; 320,000 tested, 2.5% active; activation, % at 5 µM; Aryl hydrocarbon receptor (Homo sapiens), P35869; AHR-responsive luciferase reporter cells; in the data active means activation above about 47%;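 further: 0% = vehicle wells and 100% = reference agonist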
ALR H2O2 inh: inhibitors of human ALR sulfhydryl oxidase, primary screen, biochemical, H2O2 detection, HRP-luminol luminescence, single point; FAD-linked sulfhydryl oxidase ALR (Homo sapiens), P55789; purified ALR, DTT oxidation; inhibition, % (test concentration not listed); 290,000 tested, 3.8% active; AID 485317, 2010;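 active means mean replicate inhibition above about 79%, with every replicate also reaching it, limit read from the data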
Efflux pump mplx: inhibitors of Candida efflux pumps in yeast, primary screen, S. cerevisiae, Nile Red, multiplex | S. cerevisiae Candida pump triplex | inhibition, % at 10 µM | 330,000 tested, 0.44% active | AID 485275, 2010;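 active means plate passing quality check with inhibition over a set limit, or well fluorescence over plate mean plus 4 SD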;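 further: Nile Red retained in pooled yeast measured as flow cytometry median fluorescence; 0% = buffer negative control and 100% = Enniatin B positive control; higher means more Nile Red kept so more efflux inhibition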
Mot1-301 SUMO: yeast Mot1-301 growth rescue at high temperature, primary screen, SUMOylation pathway inhibitor project, S. cerevisiae, ATP luminescence, 38.5C; S. cerevisiae Mot1-301 growth rescue; percent above DMSO median, 100 means doubled; growth rescue, % at 18.8 µM; 320,000 tested, 1% active;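 active means every valid replicate shows activation above 250% relative to neutral control wells; inactive means the rest, any valid replicate at or below 250%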;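 further: OY570 slx delta 5 strain wells were the positive control but not used for scaling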
A1 inh: caspase 3/7 activation in MEF A1-2A-BIM cells, primary screen, A1 inhibitor project, cell-based, luminescence, HTS; Caspase-Glo 3/7 luminescence, 3 h; percent of clofoctol response, vehicle zero; caspase activation, % (no concentration beside the values); 330,000 tested, 0.066% active; AID 2462, 2010;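 active means over half of replicate activation scores above 10%, or exactly half above 10 with the replicate mean above 10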
Cmpd fluor yeast: compound fluorescence in yeast efflux pump counter-screen; shares compounds with Efflux pump mplx; S. cerevisiae AD/pABC3, flow cytometry; fluorescence ratio to DMSO, % at 10 µM; 1,700 tested, 4% active; AID 588517;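 active means fluorescence ratio to DMSO above its plate's cutoff, the plate mean ratio plus 5 SD, cut at about 210% in these data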;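 further: unstained yeast with no Nile Red so the signal is compound autofluorescence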
CaMdr1 efflux inh: inhibitors of Candida albicans Mdr1 efflux, confirmation, flow cytometry, singleplex, Cherry Pick1 set. shares compounds with Efflux pump mplx. S. cerevisiae AD/CaMDR1, Nile Red efflux. inhibition, % at 10 µM. 1,700 tested, 1% active. AID 588518, 2011; in the data active means inhibition above about 26%;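 further: 0% = DMSO vehicle and 100% = reference inhibitor; higher means more Nile Red retained so more efflux inhibition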
Cdr2 pump inh: inhibitors of Candida albicans Cdr2 efflux pump, confirmation, S. cerevisiae AD/CaCDR2, flow cytometry, cherry pick 1, singleplex; shares compounds with Efflux pump mplx; Nile Red retention; Nile Red retention ratio vs DMSO, % at 10 µM; 1,700 tested, 4% active; in the data active means Nile Red retention ratio vs DMSO above about 190%;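 further: higher ratio means more blocking of Cdr2 efflux of the dye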
Cdr1 pump inh: inhibitors of Candida albicans Cdr1 efflux pump, confirmation, S. cerevisiae AD/CaCDR1, flow cytometry, cherry pick 1, singleplex | shares compounds with Efflux pump mplx | 1,700 tested, 1% active | inhibition, % at 10 µM | Nile Red efflux;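 active means inhibition above the screen-wide mean plus twice its standard deviation, cut at about 32% in these data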
Numbers without * were called inactive; ? = inconclusive; · = no result given.

SMILES | VLA-4 inh | AHR activator | ALR H2O2 inh | Efflux pump mplx | Mot1-301 SUMO | A1 inh | Cmpd fluor yeast | CaMdr1 efflux inh | Cdr2 pump inh | Cdr1 pump inh
COc1ccc(-n2c(Cc3cccn3C)nnc2SCC(=O)NCCc2ccccc2)cc1 | 11 | 3 | 0 | 6.7* | -1 | 1 | 103 | 0 | 98 | 0
COC(=O)[C@H](CCSC)NC(=O)NCc1ccccn1 | 5 | -1 | -11 | 0.8* | -16 | 0 | 105 | 0 | 112 | 0
Cc1occc1C(=O)NNC(=O)c1ccccc1F | 7 | -4 | 23 | 1.1* | 86 | -2 | 105 | 0 | 104 | 0
CC(OC(=O)CC1CC2CCC1C2)C(=O)Nc1ccc(C(N)=O)cc1 (centres undefined) | 2 | 0 | · | 0 | -7 | 0 | · | · | · | ·
O=[N+]([O-])c1cccc(/C=N/Nc2nc(N3CCOCC3)nc(N3CCOCC3)n2)c1 | 4 | 10 | 0 | 0 | -13 | 1 | · | · | · | ·
COC(=O)[C@@H]1CC[C@H](C)[C@@H](c2ccc(C)cc2)N1C(=O)c1ccc(/C=N/O[C@@H](C)c2cn([C@H](CO)Cc3ccccc3)nn2)cc1 | · | 1 | · | · | -10 | -1 | · | · | · | ·
CCOC(=O)N1CCC(NC(=O)c2cc3c(=O)[nH]c4ccccc4c3n2C)CC1 | 1 | -3 | -2 | 0 | 87 | 0 | · | · | · | ·
CCOc1ccccc1N1CCN(C(=O)c2csc(C)c2CC)CC1 | 9 | 2 | · | 0 | 95 | 0 | · | · | · | ·
O=C1/C(=C\c2ccco2)CCC/C1=C\c1ccco1 | -42 | 9 | 33 | 60* | -19 | 0 | 98 | 0 | 105 | 0
O=C(Nc1nc(-c2cc3ccccc3oc2=O)cs1)c1ccco1 | -1 | 24 | 32 | 0 | 80 | 0 | · | · | · | ·
COc1ccc(COC(=O)C2=C(C)NC(=O)NC2c2ccccc2OC(C)C)cc1 (centres undefined) | -2 | 4 | -7 | 0 | -18 | 1 | · | · | · | ·
Cc1ccnc(SCc2cn3c(C)cccc3n2)n1 | 7 | 4 | -13 | 1.1* | -2 | 0 | 100 | 0 | 96 | 0
COc1cc(C(=O)NC(=S)Nc2ccc3c(c2)C(=O)N(C)C3=O)cc(OC)c1OC | -3 | 1 | 4 | 12* | 22 | 0 | 108 | 0 | 106 | 0
O=[N+]([O-])c1ccc(CP(=O)(c2ccccc2)c2ccccc2)cc1 | -4 | · | 1 | 0 | 3 | ? | · | · | · | ·
NS(=O)(=O)c1ccc(CCNC(=O)CN2CCN(c3cccc(Cl)c3)CC2)cc1 | 8 | 3 | 6 | 0 | 8 | -1 | · | · | · | ·

Bioassay records from PubChem.
